# PubChem BioAssay (NCI)
# Compounds without any hit were thinned out: in the full panel of roughly 83,000, 20% have a hit.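 Compound tested at a single concentration for 48 hours in 96-well plates; a percent growth value below 10 was scored as active.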 Unmarked numbers belong to inactive results. The source made the active and inactive calls.
# Legend:
# Test in all cases: NCI-60 one-dose screen, 48 h (100 = growth as untreated, 0 = no growth, -100 = all killed)
# Settings in all cases: 10 µM unless noted
# [1] = test system: HCT-15 colon
# [2] = test system: HT29 colon
# [3] = test system: SNB-75 CNS
# [4] = test system: SNB-19 CNS
# [5] = test system: U251 CNS
# [6] = test system: PC-3 prostate
# [7] = test system: SK-MEL-5 melanoma
# [8] = test system: UACC-62 melanoma
# [9] = test system: LOX IMVI melanoma
# [10] = test system: SK-MEL-28 melanoma
SMILES,growth [1],growth [2],growth [3],growth [4],growth [5],growth [6],growth [7],growth [8],growth [9],growth [10]
Clc1ccc(Sc2cnc(-c3ccccc3)o2)cc1,103%,105%,92.6%,88.4%,91.4%,104%,97.8%,102%,97.3%,102%
O=C(CSc1nc2sc3c(c2c(=O)n1-c1ccccc1)CCCCC3)N/N=C/c1ccc(F)cc1,48.6%,26.2%,-65.4% (active),47.4%,6.96% (active),45.8%,50.7%,83.5%,37.1%,48.9%
CCS/C(Nc1ccccc1)=C(\C#N)C(=O)N/N=C/c1ccc(Cl)cc1Cl,19.9%,9.53% (active),-6.89% (active),19.6%,19.1%,31.5%,12.4%,26.6%,34.4%,60.5%
COc1cccc(CNc2ncnc3c2ncn3C2OC(CO)C(O)C2O)c1O (stereo not given),4.06% (active),26.5%,-12.4% (active),31.2%,12.6%,15.7%,14.4%,6.74% (active),-0.915% (active),29%
CCN(CC)CCOc1ccc(C(=C(C)c2ccc(Cl)cc2)c2ccc(OCCN(CC)CC)cc2)cc1,-76.9% (active),-74.8% (active),-92.6% (active),-81.8% (active),-81.6% (active),-59.3% (active),-98% (active),-78.1% (active),-88.5% (active),-88.5% (active)
Cc1nc2c(=O)[nH]c(SCC(=O)Nc3cccc(F)c3)nc2[nH]c1=O,102%,107%,93.6%,102%,106%,102%,102%,98.9%,101%,107%
O=Cc1ccc([N+](=O)[O-])s1,48.7%,55.4%,85.8%,91.4%,89.6%,92.6%,102%,80.2%,85.8%,99.5%
COc1ccc(-c2nnc3n(C)c(=O)c4ccccc4n23)cc1N,27.2%,4.95% (active),7.89% (active),31.1%,23.8%,22.1%,11.4%,12.9%,37.5%,53.6%
Cc1ccc(-c2nc3nc(-c4ccc(F)cc4)nc(N4CCNCC4)c3o2)cc1,-80% (active),-78.1% (active),-2.57% (active),40.5%,-30.9% (active),14.8%,96.9%,91.1%,-92% (active),114%
N#CCSc1nnc2n(Cc3ccccc3)c(=O)c3c4c(sc3n12)CCCC4,96.2%,111%,91.1%,104%,101%,95.2%,95.3%,95.6%,98.1%,116%
COc1ccc2c(O)c(/C=C3\N=Nc4ncccc43)oc2c1C[C@H]1CCNC[C@H]1F,7.66% (active),5.05% (active),-61.2% (active),10.4%,-51% (active),-5.49% (active),-30.1% (active),-15.4% (active),-11% (active),8.22% (active)
S=C1CCSC(=S)N1CCCN1C(=S)CCSC1=S,51.4%,67.8%,70%,89.7%,83.2%,69.1%,91.5%,50.4%,38.2%,86.6%
C=CCn1c(SCC(=O)NCc2cc(C)c(O)c(C)c2)nc2ccc(Cl)cc2c1=O,95.6%,102%,67.5%,99.7%,102%,96.1%,93.2%,81.9%,100%,109%
Cc1noc(C)c1C(=O)OCc1coc2ccccc2c1=O,52.5%,66%,81.6%,82.7%,72.8%,70.1%,80%,54.7%,70.8%,86.8%
CCN1CC(=O)N(/N=C2\C(=O)Nc3ccccc32)C1=S,95.1%,102%,80.3%,91.9%,99.2%,92%,79.4%,76.4%,86.5%,111%
CCCCCCCCn1ccc2cc(NC(=O)Cn3cc(CN4CCCCC4)nn3)ccc21,-40.7% (active),-61.2% (active),73.4%,-49.2% (active),-53.6% (active),54.6%,-93% (active),-81.4% (active),-80.3% (active),-85.4% (active)
COC(=O)c1n[nH]c2ccc3nc(-c4cn[nH]c4C(F)(F)F)c4c(c3c12)CCCC4,39%,25.7%,28.8%,68.7%,41.7%,64.4%,40.4%,21.6%,21.7%,25.5%
O=C(CCCCCCN1CC(=O)N2[C@H](c3cc(Br)cs3)c3[nH]c4ccccc4c3C[C@H]2C1=O)NO,96.9%,50.7%,26.2%,41.1%,33.3%,46.9%,27%,12%,8.65% (active),27.7%
CCCc1cc(NC)nc(S(=O)(=O)CC)n1,104%,107%,88.6%,102%,107%,109%,104%,93.8%,103%,106%
Cc1nc(-c2ccccc2)cc2c(O)c(C(=O)NN)[nH]c(=O)c12,107%,114%,104%,106%,106%,67.3%,100%,98.6%,107%,111%
CN(C)CCCn1c2c(c3ncccc3c1=O)C(=O)c1ccccc1-2,28.6%,20.9%,79%,37.3%,29%,39%,30.7%,34.6%,19.1%,65%
N#Cc1cccc(NC(=O)c2oc3ccccc3c2-c2cnn(-c3ccccc3)c2)c1,74.1% [50 µM],85.5% [50 µM],86.3% [50 µM],84.2% [50 µM],85.3% [50 µM],-9.05% [50 µM] (active),67.7% [50 µM],75% [50 µM],77.9% [50 µM],91.9% [50 µM]
O=C1Nc2ccccc2/C1=C\c1nc(-c2ccccc2)n2ccccc12,80.2%,91.6%,79.6%,103%,89.6%,87.4%,89.7%,78.3%,84.6%,113%
N#Cc1c(-c2ccc(Cl)cc2)nc(NN=Cc2cccc(O)c2)nc1N1CCOCC1,44.7%,69.8%,46.1%,86.9%,61.6%,63.8%,76.5%,94.1%,61.7%,77.1%
CC1(C)CC[C@]2(C(=O)O)CC[C@]3(C)C(=CC[C@@H]4[C@@]5(C)C/C(=C/O)C(=O)C(C)(C)[C@@H]5CC[C@]43C)[C@@H]2C1,24.4%,26.6%,95.4%,60.1%,28.3%,31.4%,67.8%,61.6%,27.4%,52.2%
CC1=C(C(=O)OC(C)C)C(c2ccc3c(c2)OCO3)NC(=S)N1 (stereo not given),100%,103%,95.2%,95.4%,102%,86%,98.5%,85.2%,97.3%,106%
